# Measured values published in the supplement of paper PMC9023506.
# Counter-ions that a name gives are not always drawn.
# Columns and labels:
# Conditions in all cases: 10 µM; exposure time: 3 h pre-incubation + 3 h imaging
# [1] = test system: Danio rerio larvae (5 dpf); assay: optomotor response to red moving lines, difference vs DMSO (percentage points (treated minus DMSO)); higher = more of the behaviour than the DMSO vehicle control
# How it was run: (§1)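 Library drugs were diluted 1000× from DMSO stocks into egg water to reach 10 µM and applied to 5-dpf wild-type zebrafish larvae in 96-well ProxiPlates, 48 larvae per drug. The larvae stayed exposed for 3 h before imaging and for the 3 h of imaging at 28.5 °C. Behaviour scores, given in percentage points, are the treated mean minus the vehicle mean for movement and upper-half location.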
# [2] = test system: Danio rerio larvae (5 dpf); assay: optomotor response to fast red moving lines, difference vs DMSO (percentage points (treated minus DMSO)); higher = more of the behaviour than the DMSO vehicle control
# How it was run: as §1
# [3] = test system: Danio rerio larvae (5 dpf); assay: optomotor response to blue moving lines, difference vs DMSO (percentage points (treated minus DMSO)); higher = more of the behaviour than the DMSO vehicle control
# How it was run: as §1
# [4] = test system: Danio rerio larvae (5 dpf); assay: startle response to 20-s acoustic pulses, difference vs DMSO (percentage points (treated minus DMSO)); higher = more of the behaviour than the DMSO vehicle control
# How it was run: as §1
# [5] = test system: Danio rerio larvae (5 dpf); assay: habituation to 1-s acoustic pulses, difference vs DMSO (percentage points (treated minus DMSO)); higher = more of the behaviour than the DMSO vehicle control
# How it was run: as §1
# [6] = test system: Danio rerio larvae (5 dpf); assay: activity during period 15 (no stimuli), difference vs DMSO (percentage points (treated minus DMSO)); higher = more of the behaviour than the DMSO vehicle control
# How it was run: as §1
# [7] = test system: Danio rerio larvae (5 dpf); assay: excitability to 1-s acoustic pulses, difference vs DMSO (percentage points (treated minus DMSO)); higher = more of the behaviour than the DMSO vehicle control
# How it was run: as §1
# [8] = test system: Danio rerio larvae (5 dpf); assay: optomotor response to green moving lines, difference vs DMSO (percentage points (treated minus DMSO)); higher = more of the behaviour than the DMSO vehicle control
# How it was run: as §1
compound,measurement,setting,value
CCCCC1=NC2(CCCC2)C(=O)N1Cc1ccc(-c2ccccc2-c2nnn[nH]2)cc1 [Irbesartan],optomotor response to red moving lines,[1],-7.57
same,optomotor response,[2],-14.6
OC(CNCC(O)C1CCc2cc(F)ccc2O1)C1CCc2cc(F)ccc2O1 (stereo not drawn) [Nebivolol hydrochloride],optomotor response to blue moving lines,[3],-16.6
Cn1cnc([N+](=O)[O-])c1Sc1ncnc2[nH]cnc12 [Azathioprine],startle response to 20-s acoustic pulses,[4],-1.29
same,optomotor response,[2],9.79
CCCCCCCCc1ccc(CCC(N)(CO)CO)cc1,habituation to 1-s acoustic pulses,[5],3.87
same,optomotor response,[2],10.4
C[C@]12CCC(=O)C=C1CC[C@@H]1[C@@H]2[C@@H](O)C[C@@]2(C)[C@H]1CC[C@]2(O)C(=O)CO [Hydrocortisone],activity during period 15,[6],-3.01
CC(C)(C#N)c1cc(Cn2cncn2)cc(C(C)(C)C#N)c1 [Anastrozole],activity during period 15,[6],2.84
same,startle response to 20-s acoustic pulses,[4],-0.38
CC(C)c1ccc2oc3nc(N)c(C(=O)O)cc3c(=O)c2c1 [Amlexanox],habituation to 1-s acoustic pulses,[5],-1.39
same,startle response to 20-s acoustic pulses,[4],0.978
COc1ccccc1OCC(O)CN1CCN(CC(=O)Nc2c(C)cccc2C)CC1 (stereo not drawn) [Ranolazine dihydrochloride],habituation to 1-s acoustic pulses,[5],-4.45
CC(C)C(=O)OCC(=O)[C@@]12O[C@H](C3CCCCC3)O[C@@H]1C[C@H]1[C@@H]3CCC4=CC(=O)C=C[C@]4(C)[C@H]3[C@@H](O)C[C@@]12C [Ciclesonide],excitability to 1-s acoustic pulses,[7],4.96
same,activity during period 15,[6],-5.84
same,optomotor response,[2],-3.93
Nc1nc2c(ncn2COCCO)c(=O)[nH]1 [Acyclovir],excitability to 1-s acoustic pulses,[7],0.524
same,startle response to 20-s acoustic pulses,[4],0.665
Nc1cc(N2CCCCC2)nc(N)[n+]1[O-] [Minoxidil],habituation to 1-s acoustic pulses,[5],5.2
same,excitability to 1-s acoustic pulses,[7],1
same,activity during period 15,[6],6.89
same,startle response to 20-s acoustic pulses,[4],-2.65
Cc1cc(C2CCCCC2)n(O)c(=O)c1 [Ciclopirox],excitability to 1-s acoustic pulses,[7],5.96
same,activity during period 15,[6],10.7
same,optomotor response,[2],3.21
COc1cc2nccc(Oc3ccc(NC(=O)C4(C(=O)Nc5ccc(F)cc5)CC4)cc3)c2cc1OC,optomotor response,[2],-16.9
CNC(=O)c1cc(Oc2ccc(NC(=O)Nc3ccc(Cl)c(C(F)(F)F)c3)cc2)ccn1 [Sorafenib],habituation to 1-s acoustic pulses,[5],-8.29
same,optomotor response,[2],-21.1
Cc1c(-c2ccc(O)cc2)n(Cc2ccc(OCCN3CCCCCC3)cc2)c2ccc(O)cc12 [Bazedoxifene acetate],startle response to 20-s acoustic pulses,[4],-4.17
CC1=Nc2ccc(Cl)cc2S(=O)(=O)N1 [Diazoxide],activity during period 15,[6],2.35
Nc1ncn([C@H]2C[C@H](O)[C@@H](CO)O2)c(=O)n1 [Decitabine],startle response to 20-s acoustic pulses,[4],-0.522
CC(C)n1c(/C=C/C(O)CC(O)CC(=O)O)c(-c2ccc(F)cc2)c2ccccc21 (stereo not drawn) [Fluvastatin sodium],habituation to 1-s acoustic pulses,[5],4.04
same,excitability to 1-s acoustic pulses,[7],3.77
same,activity during period 15,[6],5.99
CC(C)c1nc(N(C)S(C)(=O)=O)nc(-c2ccc(F)cc2)c1/C=C/[C@@H](O)C[C@@H](O)CC(=O)O [Rosuvastatin calcium],habituation to 1-s acoustic pulses,[5],0.315
Cn1nnc2c(C(N)=O)ncn2c1=O [Temozolomide],habituation to 1-s acoustic pulses,[5],4.01
same,excitability to 1-s acoustic pulses,[7],-2.39
same,optomotor response,[2],-10.8
CNCc1ccc(-c2[nH]c3cc(F)cc4c3c2CCNC4=O)cc1 [Rucaparib camsylate],activity during period 15,[6],-8.43
CCOc1nc2cccc(C(=O)O)c2n1Cc1ccc(-c2ccccc2-c2nnn[nH]2)cc1 [Candesartan],excitability to 1-s acoustic pulses,[7],-3.51
Cc1cc2c(s1)Nc1ccccc1N=C2N1CCN(C)CC1 [Olanzapine],excitability to 1-s acoustic pulses,[7],3.32
same,activity during period 15,[6],5.7
same,startle response to 20-s acoustic pulses,[4],-0.064
NC(=O)OCC(COC(N)=O)c1ccccc1 [Felbamate],startle response to 20-s acoustic pulses,[4],2.22
CCOC(=O)[C@H](CCc1ccccc1)N[C@@H](C)C(=O)N1[C@H](C(=O)O)C[C@@H]2CCC[C@@H]21 [Ramipril],excitability to 1-s acoustic pulses,[7],4.17
same,startle response to 20-s acoustic pulses,[4],-1.54
CN(C)CC/C=C1/c2ccccc2COc2ccc(CC(=O)O)cc21 [Olopatadine hydrochloride],habituation to 1-s acoustic pulses,[5],0.997
same,excitability to 1-s acoustic pulses,[7],3.92
same,optomotor response,[2],5.8
CC(CCc1ccc(O)cc1)NCCc1ccc(O)c(O)c1 (stereo not drawn) [Dobutamine hydrochloride],excitability to 1-s acoustic pulses,[7],5.75
same,activity during period 15,[6],-8.99
CC1(C)O[C@@H]2[C@@H](CO[C@@]3(COS(N)(=O)=O)OC(C)(C)O[C@@H]23)O1 [Topiramate],habituation to 1-s acoustic pulses,[5],-3.26
same,optomotor response to green moving lines,[8],-1.84
Cc1ccsc1C(=CCCN1CCC[C@@H](C(=O)O)C1)c1sccc1C [Tiagabine hydrochloride],startle response to 20-s acoustic pulses,[4],5.98
COc1cc2nc(N3CCN(C(=O)c4ccco4)CC3)nc(N)c2cc1OC [Prazosin hydrochloride],habituation to 1-s acoustic pulses,[5],0.4
same,activity during period 15,[6],1.78
C/C(O)=C(\C#N)C(=O)Nc1ccc(C(F)(F)F)cc1 [Teriflunomide],excitability to 1-s acoustic pulses,[7],10.6
O=C(c1ccc(OCCN2CCCCC2)cc1)c1c(-c2ccc(O)cc2)sc2cc(O)ccc12 [Raloxifene hydrochloride],excitability to 1-s acoustic pulses,[7],9.93
CC(=O)O[C@H]1C(=O)[C@@]2(C)[C@H]([C@H](OC(=O)c3ccccc3)[C@]3(O)C[C@H](OC(=O)[C@H](O)[C@@H](NC(=O)c4ccccc4)c4ccccc4)C(C)=C1C3(C)C)[C@]1(OC(C)=O)CO[C@@H]1C[C@@H]2O [Taxol],habituation to 1-s acoustic pulses,[5],-2.74
CC(C)(C(=O)c1cccnc1)c1cccnc1 [Metyrapone],activity during period 15,[6],-7.26
Nc1cccc2c1CN(C1CCC(=O)NC1=O)C2=O (stereo not drawn) [Lenalidomide],activity during period 15,[6],4.34
CNC(=O)c1ccccc1Sc1ccc2c(/C=C/c3ccccn3)n[nH]c2c1 [Axitinib],excitability to 1-s acoustic pulses,[7],1.46
same,optomotor response,[2],-2.38
